# p97 ATPase inh: inhibitors of human p97 ATPase | hit rate 0.42% among 220,000 | AID 1481 | inhibition, % at 8 µM | P55072 | recombinant p97 ATPase, Kinase-Glo ATP luminescence, 3 h; in the data active means inhibition above about 15%;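 further: 0% = DMSO vehicle and 100% = wells lacking enzyme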
# Target sequence (P55072 whole entry, looked up): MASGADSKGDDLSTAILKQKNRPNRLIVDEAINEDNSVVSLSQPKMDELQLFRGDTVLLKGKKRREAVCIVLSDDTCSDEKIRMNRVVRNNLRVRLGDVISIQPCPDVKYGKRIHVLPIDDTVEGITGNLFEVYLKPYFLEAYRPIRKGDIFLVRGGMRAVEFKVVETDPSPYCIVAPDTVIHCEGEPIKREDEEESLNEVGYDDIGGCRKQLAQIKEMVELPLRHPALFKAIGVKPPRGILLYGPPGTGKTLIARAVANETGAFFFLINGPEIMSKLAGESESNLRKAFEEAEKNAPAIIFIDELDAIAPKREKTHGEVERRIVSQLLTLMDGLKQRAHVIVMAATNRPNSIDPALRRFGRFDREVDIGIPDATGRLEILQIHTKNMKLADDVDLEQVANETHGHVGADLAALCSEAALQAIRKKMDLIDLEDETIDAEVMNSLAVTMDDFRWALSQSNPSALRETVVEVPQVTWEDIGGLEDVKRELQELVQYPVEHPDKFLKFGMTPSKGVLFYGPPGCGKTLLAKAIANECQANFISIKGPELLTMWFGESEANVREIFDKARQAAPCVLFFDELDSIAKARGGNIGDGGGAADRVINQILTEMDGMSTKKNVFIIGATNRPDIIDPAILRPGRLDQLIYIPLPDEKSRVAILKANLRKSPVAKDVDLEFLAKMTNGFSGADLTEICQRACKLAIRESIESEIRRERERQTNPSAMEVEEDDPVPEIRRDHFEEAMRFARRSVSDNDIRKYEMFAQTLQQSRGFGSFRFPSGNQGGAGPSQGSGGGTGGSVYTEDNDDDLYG
# HCT116 PTEN-null: PTEN-deleted cell growth suppression; HCT116 PTEN-null viability, CellTiter-Glo, 60 h; active compounds read low; viability, % at 10 µM; hit rate 1.2% among 140,000; AID 827;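 active means viability at or below a set limit, 4 SD under the median of all tested compounds, cut at about 3.7% in these data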;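 further: PTEN knockout HCT116 line with beta catenin targeted HCT116 as companion control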
# INS promoter inh: TRM-6 insulin promoter activity inhibition; AID 1273; TRM-6 cells (human fetal islet line), insulin promoter-eGFP reporter, imaging; reporter expression induced with tamoxifen; inhibition, % at 2 µM; hit rate 0.9% among 130,000;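 active means inhibition above the mean plus 3 SD, with well images judged a real hit on visual review, cut at about 60% in these data, passing the limit was not always enough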
# L major viab: reduces viability of Leishmania major promastigotes; hit rate 9% among 200,000; AID 1063; resazurin fluorescence viability; inhibition, % at 10 µM; in the data active means inhibition above about 50%;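 further: promastigotes grown with compound for 44 hours at 28 °C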
# ROMK primary: human ROMK K+ channel modulation, primary screen | Tet-inducible ROMK, thallium flux fluorescence; actives lie on both sides | P48048 | hit rate 2% among 130,000 | B-score at 10 µM;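 active means signal ratio slope over the read window, or its plate-corrected B-score, at least 3 SD from the plate mean, either direction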;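 further: B-score of the F/F0 ratio slope over 7 to 12 s after thallium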
# bCat KO growth: beta-catenin-lacking colon tumor cell growth suppression; HCT116 beta-catenin knockout viability, CellTiter-Glo, 60 h; active compounds read low; viability, % at 10 µM; hit rate 1.5% among 140,000; AID 818;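 active means viability at or under a set limit, the compound median less 4 SD, cut at about 6% in these data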;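 further: 0% = Hyamine 1622 control at 20 µM and 100% = untreated cell control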
# Starred values were filed as active, the others as inactive; nt = no result shown. Sampled rows, rich in hits. Any-hit rate of the full collection: about 10%.
SMILES,p97 ATPase inh,HCT116 PTEN-null,INS promoter inh,L major viab,ROMK primary,bCat KO growth
CN(C)c1cc[n+](CC(=O)c2ccc(OC(F)F)cc2)cc1,5,nt,nt,nt,nt,nt
CCOC(=O)C1=C(C)Nc2nc(=S)[nH]n2C1c1ccc(Cl)cc1 (stereo unspecified),2,78,37,94*,nt,101
COCCCNCCOc1ccc(C(C)(C)c2ccccc2)cc1,-1,71,19,100*,-2.4,54
O=c1cc(CN2CCCCCC2)nc2sccn12,4,nt,nt,23,-0.11,nt
COc1ccccc1NC(=S)N1CCN(c2ncccn2)CC1,1,nt,-6,8,0.019,nt
Cc1cccc(C)c1OC(=O)C(c1ccccc1)c1ccccc1,-2,80,-7,89*,-0.13,79
CCN(CC)CCCNC(=O)c1cc(-c2ccc(Cl)c(Cl)c2)on1,0,2.4*,nt,99*,nt,2.0*
CC(=O)/C=C1\N(C)c2ccc(C)cc2C1(C)C,3,nt,-100,91*,0.35,nt
O=C(COc1cccc(NC(=O)c2cccc([N+](=O)[O-])c2)c1)c1ccc(F)cc1,4,62,nt,20,nt,68
COc1ccc(S(=O)(=O)NC(Cc2cnc[nH]2)C(=O)O)cc1 (stereo unspecified),0,93,4,51*,nt,93
OCCNc1nc(-c2cccnc2)nc2ccccc12,10,96,nt,10,0.43,92
COc1ccc(-c2nsc(C(=O)N(c3ccc(F)cc3)C(C(=O)NC3CCCC3)c3ccc(OC)cc3)c2N)cc1 (stereo unspecified),6,86,nt,90*,nt,80
CN1/C(=C\C=Nc2ccc3ccccc3c2)C(C)(C)c2ccccc21,-4,50,-6,88*,nt,47
O=C(CNC(=S)N(Cc1ccccc1)Cc1cccnc1)NC1CCCC1,-5,86,40,1,0.9,105
COC(=O)c1ccccc1NC(=O)c1ccc(-c2ccccc2F)o1,0,76,-7,-2,nt,86
CCn1c(CN2CCN(Cc3ccc(C)cc3)C(CCO)C2)nc2ccccc21 (stereo unspecified),-1,nt,nt,3,-1.6,nt
COc1ccccc1NC(=O)c1ccccc1S(=O)(=O)c1ccccc1[N+](=O)[O-],2,nt,nt,-3,-0.55,nt
O=C(NNC(=S)NC1CCCCC1)c1sc2ccccc2c1Cl,-1,93,16,-6,1.2,80
O=C(NC(=S)N1CCN(C/C=C/c2ccccc2)CC1)c1ccc(Cl)nc1,6,nt,nt,nt,nt,nt
Cc1ccc(C(=O)N2CCN3C(=O)c4ccccc4C23c2ccc(Cl)cc2)cc1 (stereo unspecified),-1,8,-29,94*,-0.16,13
CC(=O)c1ccc(OCCCN2CCCCC2)cc1,-2,97,11,88*,0.14,95
O=C(CCCOc1ccc(Cl)cc1Cl)Nc1ccccn1,3,nt,nt,-6,-0.63,nt
CCOc1ccc(NC(=O)CCC(=O)NNC(=O)COc2ccccc2C)cc1,-1,nt,nt,-2,-0.69,nt
O=C(CSc1nnc(-c2c[nH]c3ccccc23)o1)N(Cc1ccccc1)c1ccc(F)cc1,0,14,-3,64*,nt,20
Cn1c(NC(=O)COc2ccccc2)cc(=O)n(C)c1=O,-3,89,14,-1,nt,99
SMILES,p97 ATPase inh,HCT116 PTEN-null,INS promoter inh,L major viab,ROMK primary,bCat KO growth
O=C(/C(=C/c1ccc(Cl)cc1)c1nc2ccccc2[nH]1)c1ccccc1,5,0.8*,nt,100*,nt,1.2*
Cc1ccc(Nc2c(-c3ccc(N4CCOCC4)cc3)nc3ncccn23)c(C)c1,9,90,76*,20,0.022,82
COc1ccc(C(=O)/C=C/Nc2ccc(S(=O)(=O)Nc3onc(C)c3C)cc2)cc1,-1,101,30,66*,1.8,102
N#Cc1c(NC(=O)C2CC=CCC2C(=O)O)sc2c1CCCCCC2 (stereo unspecified),2,92,-173,-10,nt,96
O=C(Nc1ccccc1)C1=C[C@@H](c2ccc(C(F)(F)F)cc2)C[C@@H](OCc2ccc(CO)cc2)O1,2,nt,nt,65*,nt,nt
COc1cc(OC)c(/C=N/NC(=O)Cn2nc([N+](=O)[O-])cc2C)c(OC)c1,2,nt,nt,nt,nt,nt
C=CCn1c(=O)c2c3c(sc2n2c(Nc4ccccc4)nnc12)CCCC3,-3,61,-9,52*,nt,68
Cc1nn(CC(=O)OCC(=O)Nc2c(C(C)C)cccc2C(C)C)c(C)c1[N+](=O)[O-],3,89,-4,51*,nt,91
COC(=O)c1[nH]c2ccc(F)cc2c1NS(=O)(=O)c1ccc(OC)cc1OC,3,82,45,97*,nt,78

# Screening data from PubChem BioAssay.
